Mito fusion act: blocks mitochondrial division or promotes mitochondrial fusion; S. cerevisiae fusion-defective mutant growth rescue, CellTiterGlo 48 h; Potency, µM (doses to about 46.1 µM), hits mostly activators; actives 0.23% (n = 320,000); also: nearly all actives have a fitted effect of over 45% in size
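Read-out: ATP-based luminescence (CellTiterGlo, 10 min ambient) reporting growth of fusion-defective ts yeast after 48 hours at 37C on glycerol/ethanol YPEG medium in the presence of compound.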
GLS inhibitor: blocks human kidney-isoform glutaminase activity. O94925. GLS enzymatic activity, qHTS titration. Potency, µM (series often up to 45.5 µM), hits mostly inhibitors. actives 0.21% (n = 410,000). AID 624170
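hKGA in 45 mM KH2PO4 (pH 8.2), 0.02% Tween-20 with compound, then 1mM L-Glutamine (stock as added) plus glutamate oxidase/HRP/Amplex red coupling mix. Fluorescence read initially and after 30 min at RT; signal change reflects glutamate formation.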
PKM2 act: activators of human pyruvate kinase M2 | P14618 | purified PKM2, Kinase-Glo ATP luminescence, activation; response scale: 0% is enzyme alone, no compound | Potency, µM (series often up to 57.5 µM), usual class: activators | actives 0.34% (n = 260,000) | AID 1631; also: nearly all actives have a fitted effect of over 55% in size
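Kinase-Glo luminescence reports ATP generated from ADP (0.1 mM) and PEP (0.5 mM) by purified hPK-M2 after 1 h at room temperature, pH 7.2 imidazole buffer; intermediate enzyme activity allows detecting inhibitors and activators.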
VDR inh: inhibitors of human vitamin D receptor; Potency, µM, most hits filed as inhibitors; P11473; actives 0.93% (n = 400,000); VDR-SRC2-3 peptide fluorescence polarization, 2 h
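FP read-out; VDR + SRC2-3 coactivator peptide; 23 nl compound by pintool; 2 h RT incubation; reagents held at 4 deg C, protected from light.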
GCN5L2 inh: GCN5L2 (KAT2A) acetyltransferase inhibition; GCN5L2 HAT assay, ThioGlo1 CoA-SH fluorescence; actives 0.21% (n = 390,000); AID 504327; Q92830; Potency, µM (top dose mostly 58.9 µM), hits mostly inhibitors
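Enzyme at 20nM final was mixed with library compounds for 15 min at room temperature. Peptide H3(1-25) at 75uM, acetyl-CoA at 70uM and ThioGlo1 at 50uM were then added. Plates were read immediately and after 20 min (Ex340nm/Em540nm).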
PLK1 PBD block: inhibitors of human PLK1 polo-box domain binding | P53350 | Plk1 PBD binding of FITC phosphopeptide, fluorescence polarization | Potency, µM, usual class: inhibitors | actives 2.8% (n = 360,000) | AID 720504; also: series mostly up to about 57 µM; nearly all actives have a fitted effect of over 65% in size
Target sequence (P53350 whole entry, looked up, the tested form may be a part): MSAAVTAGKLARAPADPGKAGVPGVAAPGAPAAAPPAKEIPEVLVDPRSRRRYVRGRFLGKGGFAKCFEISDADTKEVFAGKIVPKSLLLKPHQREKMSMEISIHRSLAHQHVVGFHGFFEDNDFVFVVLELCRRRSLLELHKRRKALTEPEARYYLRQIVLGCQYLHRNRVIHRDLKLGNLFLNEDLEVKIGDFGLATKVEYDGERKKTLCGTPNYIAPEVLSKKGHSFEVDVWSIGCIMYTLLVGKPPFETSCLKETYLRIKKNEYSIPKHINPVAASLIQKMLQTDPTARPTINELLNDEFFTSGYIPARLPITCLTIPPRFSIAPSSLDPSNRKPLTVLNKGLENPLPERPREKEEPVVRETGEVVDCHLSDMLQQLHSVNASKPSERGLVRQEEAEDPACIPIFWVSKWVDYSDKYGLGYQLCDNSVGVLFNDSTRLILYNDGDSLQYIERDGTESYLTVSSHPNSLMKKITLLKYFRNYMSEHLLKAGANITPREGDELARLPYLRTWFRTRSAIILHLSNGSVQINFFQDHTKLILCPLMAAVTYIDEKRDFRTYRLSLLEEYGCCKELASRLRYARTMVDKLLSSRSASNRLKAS
Numbers stand for hits; - = inactive; ? = inconclusive; . = no result given; ! = not active in a repeat. This is a sample that favours compounds with a hit; in the whole collection about 3.4% have one here. Calls follow the shape of the dose curve; as a rule, active = well fitted curve in the direction sought with a large enough effect; inconclusive = small, poorly fitted or top-dose-only effect, or another doubt; inactive = no such curve, though single readings can be large; an effect the other way counts as inactive or inconclusive.

SMILES	Mito fusion act	GLS inhibitor	PKM2 act	VDR inh	GCN5L2 inh	PLK1 PBD block
CC(C)(C)n1cccc1/C=C1\C(=O)NC(=O)N(c2ccccc2)C1=O	-	-	-	-	-	24µM
O=Cc1cn(Cc2ccc(Br)cc2)c2ccccc12	-	-	.	-	-	-
CCOc1cc(C=C2C(=O)NC(=O)NC2=O)ccc1OS(=O)(=O)c1ccccc1	-	-	-	79µM	-	3.4µM
O=C(Nc1ccc(Br)cc1C(=O)O)c1ccc2c(c1)C(=O)N(Cc1ccccc1)C2=O	-	-	-	?	-	?
O=[N+]([O-])c1ccc(N2CCCC2)c2ncccc12	-	-	-	-	-	-
O=C1NC(=O)c2c1c1c3ccccc3n3c1c1c2c2ccccc2n1C1CCC3O1	.	.	.	-	-	.
O=C1NC(=O)N(Cc2ccccc2)C(=O)/C1=C/N1CCCc2ccccc21	-	-	-	?	-	27µM
COCCCn1c(N)c(C(=O)OCCOC)c2nc3ccccc3nc21	-	-	-	-	?	-
C=C(C)[C@H]1O[C@H]2CC[C@@]3(C)[C@@](O)(CC[C@H]4[C@@H]5OC(C)(C)[C@H]6C[C@@H]7C(=C)Cc8c(Cl)cc9[nH]c(c5c9c8[C@@]76O)[C@@]43C)[C@]23O[C@@H]3[C@H]1O	.	.	.	-	-	.
CN1CCN(C(=O)COc2ccc(S(=O)(=O)Nc3ccc(F)cc3)cc2)CC1	-	-	-	-	-	-
Cc1nn(Cc2ccccc2)c(C)c1C(=O)OCC(=O)NCc1ccco1	-	-	-	-	-	-
CC(C)(c1ccc(OCC2CO2)cc1)c1ccc(OCC2CO2)cc1 (centres undefined)	.	.	.	?	-	.
c1nc[n]([Sn]([CH]2CCCCC2)([CH]2CCCCC2)[CH]2CCCCC2)n1	.	.	.	50µM	-	.
CC(=O)OCC(N)C(=O)c1ccccc1 (centres undefined)	.	.	.	.	-	.
COc1cc(N2CCOCC2)ccc1/C=C1\C(=O)NC(=O)N(Cc2cccs2)C1=O	-	-	-	-	-	?
O=C1NC(=O)C(=Cc2ccc3c(c2)OCO3)C(=O)N1	-	.	-	.	-	.
O=C1CC(=O)N(Cc2ccccc2)C(=S)N1	-	-	.	-	-	-
Nc1nnc(Sc2ncccc2[N+](=O)[O-])s1	-	-	-	-	-	9.5µM
Cc1ccccc1-n1c(O)c(/C=N/NC(=O)c2ccccc2O)c(=O)[nH]c1=S	-	?	-	?	-	4.2µM
O=C(CSc1ccccn1)Nc1cccc2ccccc12	-	-	-	-	-	21µM
NC(N)=NCCCCCCCCCCN=C(N)N	.	.	.	-	-	.
CCCN1C[C@H](C)N([C@H](c2ccc(C(=O)N(CC)CC)cc2)c2cccc(OC)c2)C[C@H]1C	.	.	.	?	-	.
O=C(Cn1cc(C=C2C(=O)NC(=O)NC2=O)c2ccccc21)NCC1CCCO1 (centres undefined)	-	-	-	-	-	?
CCON=O	.	-	.	-	-	.
C[C@]12CC[C@H]3[C@@H](CC[C@@]45O[C@@H]4C(=O)C(C#N)C[C@]35C)[C@@H]1CC[C@@H]2O (some centres undefined)	.	-	.	?	-	.
SMILES	Mito fusion act	GLS inhibitor	PKM2 act	VDR inh	GCN5L2 inh	PLK1 PBD block
COCCCNC(=O)c1c(N)n(Cc2ccco2)c2nc3ccccc3nc12	-	-	25µM	-	-	-
Cc1[nH]cnc1CCN	.	.	-	.	.	.
CCCCCCCCCCCCCCC[C@@H](O)[C@@H](N)COP(=O)(O)O	.	.	.	-	.	.
CCOC(=O)c1c(N)n(CCCOC(=O)c2ccco2)c2nc3ccccc3nc12	-	-	-	-	-	-
CN1CCN(c2ccc(N)cc2Cl)CC1	-	-	-	?	-	15µM
CN(C)CCc1c[nH]c2cccc(OP(=O)(O)O)c12	.	-	.	.	.	.
C[C@]12C=CC(=O)C=C1CC[C@@H]1C2=CC[C@]2(C)[C@@H](C(=O)CN3CCN(c4cc(N5CCCC5)nc(N5CCCC5)n4)CC3)CC[C@@H]12	15µM	-	.	2.8µM	-	-
C=CCNC(=S)Nc1ccc(OC(=O)Nc2ccc(Cl)c(Cl)c2)cc1	-	?	-	-	-	9.5µM
CCN1C[C@@]2(COC)C3[C@@H](OC)C4[C@@H]1C3([C@@H]1C[C@]3(O)[C@H](OC(=O)c5ccccc5)[C@@H]1[C@]4(OC(C)=O)[C@@H](O)[C@@H]3OC)[C@H](OC)C[C@H]2O	-	.	.	-	-	.
C=C1C(=O)O[C@@H]2C[C@@H](C)[C@@H]3C=CC(=O)[C@@]3(C)[C@@H](OC(=O)CC(=O)O[C@H]3[C@@H]4C(=C)C(=O)O[C@@H]4C[C@@H](C)[C@@H]4C=CC(=O)[C@]43C)[C@H]12	-	-	-	18µM	-	?
Cc1cc(C=C2C(=O)NC(=S)NC2=O)c(C)n1C1CCCC1	-	-	-	-	-	?
CCOC(=O)C1=Nc2ccccc2/C1=C\c1c(O)n(C)c(=O)n(C)c1=O	-	-	-	?	-	13µM
CC(=O)c1ccc2c(c1)C1C(Cl)C(Sc3ccccc3[N+](=O)[O-])CC1C(c1ccccc1)N2 (centres undefined)	-	-	-	?	-	15µM
CCCC/C=C/[C@@H](NP(=O)(c1ccccc1)c1ccccc1)c1ccccc1OC	.	.	-	.	.	.
CCOP(=O)(/C(C#N)=C(\C)O)c1ccccc1 (centres undefined)	-	-	.	-	-	21µM
Cc1ccc(-c2cn3c(=S)[nH]nc3s2)cc1	-	-	-	-	14µM	-
C=CCN1C(=O)/C(=C/c2cc(C)n(-c3cccnc3)c2C)C(=O)NC1=S	-	?	-	-	-	1.5µM
CCC(=O)OC1CCC2C3CCC4CC(=O)C=CC4(C)C3CCC12C (centres undefined)	.	-	.	50µM	.	-
CC1OC(OC2C(O)CC(OC3C(O)CC(OC4CCC5(C)C(CCC6C5CCC5(C)C(C7=CC(=O)OC7)CCC65O)C4)OC3C)OC2C)CC(O)C1O (centres undefined)	.	-	.	-	-	.
COc1cc(N2CCOCC2)ccc1C=C1C(=O)NC(=O)NC1=O	-	-	-	-	-	-
C=CCN1C(=O)/C(=C/c2ccc3c(c2)CCCN3CCC)C(=O)NC1=S	-	-	-	?	-	-

Screening results as filed in PubChem.
